Reference: PubChem BioAssay (EPA / NIEHS)
Several values for one entry are separate records, joined by “and”; a condition that tells them apart may be missing. Equal entries are not always repeated. A structure can be active in one record and inactive in another. Activity calls are given as the source filed them. Rule for the calls: active = hit-call score of the fitted dose curve at least 0.9, where 1 is the maximum; inactive = score below 0.9.

What was measured:
[1] = read-out: Macrophage colony-stimulating factor (MCSF), CSF1 (gene 1435); test: BSK_hDFCGF_MCSF: BioMAP Diversity Plus: hDFCGF Assay for Macrophage colony-stimulating factor (MCSF) Biomarker Activity (AID 2283060); details: primary human foreskin fibroblasts; actives raise or lower the signal
Outline: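 M-CSF levels read by ELISA at 24 h post-dosing in human skin fibroblasts. Parallel cultures stained with SRB assessed cytotoxicity at the same time point; response fitted in both directions against the DMSO baseline.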

[2] = BSK_hDFCGF_SRB: Viability Assessment in the BioMAP Diversity Plus: hDFCGF Assay (AID 2283061); details: primary human foreskin fibroblasts;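 note: cells exposed to compound for 24 h before the read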
Outline: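 Viability was read as total protein: after 10% TCA fixation, wells were stained with 0.1% sulforhodamine B and read at 560 nm. Primary human foreskin fibroblasts were dosed for 24 h, with bidirectional fitting versus DMSO.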

[3] = read-out: Monokine induced gamma interferon (MIG), CXCL9 (gene 4283); test: BSK_hDFCGF_MIG: BioMAP Diversity Plus: hDFCGF Assay for Monokine induced gamma interferon (MIG) Biomarker Activity (AID 2283063); details: primary human foreskin fibroblasts; actives raise or lower the signal
Outline: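 Human primary foreskin fibroblasts in the hDFCGF system, exposed to test chemical for 24 h; MIG measured by ELISA. Bidirectional curve fitting against DMSO negative control as activity baseline.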

[4] = read-out: Matrix Metallopeptidase 1 (MMP1), MMP1 (gene 4312); test: BSK_hDFCGF_MMP1: BioMAP Diversity Plus: hDFCGF Assay for Matrix Metallopeptidase 1 (MMP1) Biomarker Activity (AID 2283064); details: primary human foreskin fibroblasts; actives raise or lower the signal
Outline: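 hDFCGF primary fibroblasts (human foreskin); chemical added; 24 h; MMP1 by ELISA; bidirectional fit vs DMSO.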

[5] = read-out: Plasminogen activator inhibitor-1 (PAI1), SERPINE1 (gene 5054); test: BSK_hDFCGF_PAI1: BioMAP Diversity Plus: hDFCGF Assay for Plasminogen activator inhibitor-1 (PAI1) Biomarker Activity (AID 2283066); details: primary human foreskin fibroblasts; actives raise or lower the signal
Outline: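 Human foreskin fibroblast primary cells, 24 h chemical exposure; PAI-1 measured by ELISA. Bidirectional fitting relative to DMSO; parallel cultures stained with SRB for total protein to flag overt cytotoxicity.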

[6] = read-out: Intercellular Adhesion Molecule 1 (ICAM1), ICAM1 (gene 3383); test: BSK_KF3CT_ICAM1: BioMAP Diversity Plus: KF3CT Assay for Intercellular Adhesion Molecule 1 (ICAM1) Biomarker Activity (AID 2283067); details: primary human keratinocytes with fibroblasts; actives raise or lower the signal
Outline: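 Cell-surface ICAM-1 was measured by ELISA 24 h after dosing primary human skin keratinocytes co-cultured with fibroblasts. Parallel SRB staining tracked overt cytotoxicity. Gain or loss of signal was fitted relative to DMSO.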

[7] = read-out: Interferon-gamma inducible Protein 10 (IP10), CXCL10 (gene 3627); test: BSK_KF3CT_IP10: BioMAP Diversity Plus: KF3CT Assay for Interferon-gamma inducible Protein 10 (IP10) Biomarker Activity (AID 2283068); details: primary human keratinocytes with fibroblasts; actives raise or lower the signal
Outline: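 In a primary skin co-culture of keratinocytes and fibroblasts, IP-10 is quantified by ELISA at 24 h after dosing. SRB staining of parallel wells monitors overt toxicity. Curves are fitted both directions against DMSO.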

[8] = BSK_KF3CT_SRB: Viability Assessment in the BioMAP Diversity Plus: KF3CT Assay (AID 2283069); details: primary human keratinocytes with fibroblasts;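 note: total protein by sulforhodamine B staining as a cytotoxicity measure; read 24 h after compound addition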
Outline: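 Keratinocytes co-cultured with foreskin fibroblasts (human primary); chemical added, 24 h; fix 10% TCA, stain 0.1% SRB, A560. Bidirectional fit vs DMSO.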

[9] = read-out: Interleukin-1 alpha (IL1a), IL1A (gene 3552); test: BSK_KF3CT_IL1a: BioMAP Diversity Plus: KF3CT Assay for Interleukin-1 alpha (IL1a) Biomarker Activity (AID 2283070); details: primary human keratinocytes with fibroblasts; actives raise or lower the signal
Outline: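 Chemicals were dosed onto co-cultured human keratinocytes and foreskin fibroblasts, IL-1a was quantified by ELISA at 24 h, and activity was fitted in both directions relative to DMSO controls.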

[10] = read-out: TIMP metallopeptidase inhibitor 2 (TIMP2), TIMP2 (gene 7077); test: BSK_KF3CT_TIMP2: BioMAP Diversity Plus: KF3CT Assay for TIMP metallopeptidase inhibitor 2 (TIMP2) Biomarker Activity (AID 2283071); details: primary human keratinocytes with fibroblasts; actives raise or lower the signal
Outline: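 Co-culture of human primary keratinocytes and foreskin fibroblasts, measured 24 h after chemical dosing. TIMP-2 quantified by ELISA and fitted in both directions relative to DMSO. Cytotoxicity checked in parallel cultures by SRB total-protein staining.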

[11] = read-out: Transforming growth factor beta 1 (TGFb1), TGFB1 (gene 7040); test: BSK_KF3CT_TGFb1: BioMAP Diversity Plus: KF3CT Assay for Transforming growth factor beta 1 (TGFb1) Biomarker Activity (AID 2283072); details: primary human keratinocytes with fibroblasts; actives raise or lower the signal
Outline: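 Human keratinocyte/foreskin fibroblast co-culture; TGF-b1 measured by ELISA 24 h after dosing, fitted bidirectionally versus DMSO. Cytotoxicity checked in parallel cultures by total protein (SRB staining, 560 nm).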

[12] = read-out: C-C motif chemokine 2 (Homo sapiens) (UniProt P13500); test: BSK_KF3CT_MCP1: BioMAP Diversity Plus: KF3CT Assay for Monocyte Chemoattractant Protein 1 (MCP1/CCL2) Biomarker Activity (AID 2283073); details: primary human keratinocytes with fibroblasts; actives raise or lower the signal
Outline: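 ELISA read-out of MCP-1, 24 h post-dose, in primary human skin keratinocytes co-cultured with fibroblasts. Parallel SRB staining monitors cytotoxicity; changes fitted both directions relative to DMSO.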

[13] = read-out: Matrix Metallopeptidase 9 (MMP9), MMP9 (gene 4318); test: BSK_KF3CT_MMP9: BioMAP Diversity Plus: KF3CT Assay for Matrix Metallopeptidase 9 (MMP9) Biomarker Activity (AID 2283074); details: primary human keratinocytes with fibroblasts; actives raise or lower the signal;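 for AC50: MMP9 protein level quantified by ELISA in the co-culture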
Outline: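 Human keratinocyte/foreskin fibroblast co-culture; compound added; 24 h; MMP-9 by ELISA; bidirectional fit vs DMSO baseline.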

[14] = read-out: urokinase plasminogen activator (uPA), PLAU (gene 5328); test: BSK_KF3CT_uPA: BioMAP Diversity Plus: KF3CT Assay for urokinase plasminogen activator (uPA) Biomarker Activity (AID 2283075); details: primary human keratinocytes with fibroblasts; actives raise or lower the signal
Outline: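 ELISA readout of uPA, analyzed for signal gain or loss relative to DMSO, from a human primary keratinocyte–foreskin fibroblast co-culture measured 24 h after chemical treatment.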

CD40, CD40 (gene 958) = test: BSK_LPS_CD40: BioMAP Diversity Plus: LPS Assay for CD40 Biomarker Activity (AID 2283076); details: primary human HUVEC with PBMC; actives raise or lower the signal
Outline: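 In the LPS system of human endothelial cells with peripheral blood mononuclear cells, CD40 levels were read by ELISA 24 h post-treatment. Signal changes in either direction were fitted against the DMSO baseline, with parallel SRB protein staining.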

[15] = read-out: E-selectin (Homo sapiens) (UniProt P16581); test: BSK_LPS_Eselectin: BioMAP Diversity Plus: LPS Assay for Eselectin Biomarker Activity (AID 2283077); details: primary human HUVEC with PBMC; actives raise or lower the signal
Outline: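 E-selectin ELISA on LPS-stimulated endothelial cell/PBMC co-cultures, read 24 h post-treatment; gains and losses fitted against DMSO. Parallel SRB staining (0.1% SRB after 10% TCA fixation, 560 nm) flags overt cytotoxicity.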

[16] = read-out: Interleukin-8 (IL8), CXCL8 (gene 3576); test: BSK_LPS_IL8: BioMAP Diversity Plus: LPS Assay for Interleukin-8 (IL8) Biomarker Activity (AID 2283078); details: primary human HUVEC with PBMC; actives raise or lower the signal
Outline: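 ELISA read-out of IL-8 after 24 h chemical treatment of LPS-activated endothelial/PBMC human primary co-cultures. Changes either up or down relative to DMSO; overt cytotoxicity checked by sulforhodamine B staining in parallel wells.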

[17] = BSK_LPS_SRB: Viability Assessment in the BioMAP Diversity Plus: LPS Assay (AID 2283079); details: primary human HUVEC with PBMC;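 note: total protein by sulforhodamine B absorbance as a cytotoxicity measure; measured one day after compound addition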
Outline: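 SRB viability endpoint: cells fixed with 10% TCA, stained with 0.1% SRB, read at 560 nm, 24 h post-dose. HUVEC/PBMC co-culture; signal change in either direction scored relative to DMSO.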

[18] = read-out: Vascular cell adhesion molecule 1 (VCAM1), VCAM1 (gene 7412); test: BSK_hDFCGF_VCAM1: BioMAP Diversity Plus: hDFCGF Assay for Vascular cell adhesion molecule 1 (VCAM1) Biomarker Activity (AID 2283065); details: primary human foreskin fibroblasts; actives raise or lower the signal
Outline: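 ELISA readout of VCAM-1 on human dermal fibroblast primary cultures, 24 h after chemical exposure. Gain or loss of signal fitted in both directions against DMSO baseline.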

Measured: AC50

Sequence of E-selectin (Homo sapiens) (P16581 whole entry, looked up): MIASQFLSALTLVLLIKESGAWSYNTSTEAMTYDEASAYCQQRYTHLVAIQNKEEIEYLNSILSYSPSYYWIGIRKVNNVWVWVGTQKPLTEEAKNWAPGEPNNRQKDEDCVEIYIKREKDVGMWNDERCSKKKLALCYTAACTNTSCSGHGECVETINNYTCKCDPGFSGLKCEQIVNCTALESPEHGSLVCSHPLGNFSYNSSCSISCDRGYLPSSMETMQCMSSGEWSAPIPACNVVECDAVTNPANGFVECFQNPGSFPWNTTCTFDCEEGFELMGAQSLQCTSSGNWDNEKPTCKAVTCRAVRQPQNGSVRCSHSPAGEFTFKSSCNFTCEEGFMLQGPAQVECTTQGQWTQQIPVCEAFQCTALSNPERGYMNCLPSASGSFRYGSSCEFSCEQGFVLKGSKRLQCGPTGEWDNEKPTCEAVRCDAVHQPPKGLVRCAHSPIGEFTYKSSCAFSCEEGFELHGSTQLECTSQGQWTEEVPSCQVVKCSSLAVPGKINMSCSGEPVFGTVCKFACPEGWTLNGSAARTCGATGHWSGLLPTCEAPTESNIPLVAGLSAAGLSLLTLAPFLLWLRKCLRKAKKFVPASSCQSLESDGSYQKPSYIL

Oc1c(Cl)cc(Cl)c(Cl)c1Cl
inactive: [1] | [3] | [4] | [8] | [9] | [14] | [16]
active: [2] 28.7 µM | [5] 24.6 µM | [6] 20 µM | [7] 20 µM | [10] 11.4 µM | [11] 20 µM | [12] 20 µM | [13] 20 µM | CD40, CD40 (gene 958) 20 µM | [15] 30.7 µM

CCNc1nc(NC(C)(C)C)nc(OC)n1
not listed: [18]
inactive: all other assays above

CCCCCCCCCCCC(=O)N(C)CC(=O)O
not listed: [11] | [17] | [18]
inactive: all other assays above

Nc1cccc(N)n1
not listed: [17] | [18]
inactive: all other assays above

CC(C)c1cccc(C(C)C)c1N
inactive: all assays above

CC/C=C\CCOC(=O)c1ccccc1O
active: [1] 13.1 µM | [2] 13.7 µM | [3] 20 µM | [4] 13.3 µM | [5] 11.6 µM | [6] 20 µM | [7] 31 µM | [8] 28.8 µM | [9] 30.2 µM | [10] 14.7 µM | [11] 14.5 µM | [14] 29.8 µM | CD40, CD40 (gene 958) 36.2 µM | [15] 38.1 µM | [16] 33.5 µM
inactive: [12] | [13]

CCCCCCCO
not listed: [18]
inactive: all other assays above

C=CCCCCCCCCC=O
not listed: [17] | [18]
inactive: all other assays above

CC(Cl)COP(=O)(OCC(C)Cl)OCC(C)Cl (stereo unspecified)
not listed: [18]
inactive: all other assays above

CC(C)[N+](C)(CCOC(=O)C1c2ccccc2Oc2ccccc21)C(C)C
active: [17] 3.97 µM
not listed: [18]
inactive: all other assays above

c1ccc(Nc2cccc3ccccc23)cc1
active: [1] 20 µM and 14.5 µM | [2] 32.7 µM and 33.1 µM | [3] 27.5 µM and 23.4 µM | [4] 30.7 µM and 30 µM | [5] 13.1 µM and 12.3 µM | [6] 30.7 µM and 37.7 µM | [7] 34.2 µM and 35.7 µM | [8] 31.8 µM and 34.8 µM | [9] 29.8 µM and 28.6 µM | [10] 34.5 µM and 33.3 µM | [12] 28.8 µM and 26.7 µM | [13] 31.3 µM and 31.7 µM | [14] 33.8 µM and 32.2 µM | CD40, CD40 (gene 958) 22.9 µM and 30.7 µM | [16] 24.5 µM and 20 µM

C=CC(=O)NC(C)(C)C
not listed: [18]
inactive: all other assays above

CC=C(C)C(C)=O
not listed: [17] | [18]
inactive: all other assays above

c1ccc2c(c1)[nH]c1ccccc12
inactive: [1] | [2] | [3] | [4] | [5] | [6] | [7] | [8] | [9] | [10] | [11] | [12] | [13] | [14] | CD40, CD40 (gene 958) | [15] | [16]
active: [16] 0.017 µM

O=C(Oc1ccccc1)c1ccccc1C(=O)Oc1ccccc1
active: [5] 20 µM
not listed: [18]
inactive: all other assays above

CC(CCC(=O)O)(c1ccc(O)cc1)c1ccc(O)cc1
not listed: [11]
inactive: all other assays above

Fc1ccc(Br)cc1
not listed: [17] | [18]
inactive: all other assays above
